The results in this text go back to the OligoGym collection.
Further: reference of the scale not given here.

For the first experiment, the target named is CEP55. Put plainly: pooled miR-30 sensor sort-seq; sequence = guide strand. To be noted: shRNA.
For TTGATAAGCATTCTTCTCCTTC, the sensor-assay potency score (higher = more potent) came to 0.207.

Consider TTTCTTCATATTTTCTTCGAAA, for which the sensor-assay potency score (higher = more potent) is -1.41.

In turn, TTCTTCTTGCTGCTTTAGCAGA gave a sensor-assay potency score (higher = more potent) of -1.21.

TAAATTGTGAACTTCTTTTTGG showed a sensor-assay potency score (higher = more potent) of -0.104.

As to TAACCCATTAGCAATAACCTGA, the sensor-assay potency score (higher = more potent) was -0.42.

The target of a further experiment is CETN1. The experiment is described as above. To be noted: shRNA.
On to AGCTTCGTCGATCATCTCCTGC, for which the sensor-assay potency score (higher = more potent) was -1.15.

Sequence ATCCCGATCAGCTTCGTCGATC registered a sensor-assay potency score (higher = more potent) of -1.43.

TTCGCGTCGATGGTCCCACTTC showed a sensor-assay potency score (higher = more potent) of -0.957.

The sequence TTTCTCTTTTGGCCGGTGGAGG registered a sensor-assay potency score (higher = more potent) of -1.52.

Take TAGATCTAGACAAATTATGGGG: the sensor-assay potency score (higher = more potent) is -0.0246.

TATTGAACTAGAGATATGGAAA: the sensor-assay potency score (higher = more potent) is -1.01.

For ATCAGCTTCGTCGATCATCTCC, the sensor-assay potency score (higher = more potent) was -0.374.

For the sequence TTCGTCGATCATCTCCTGCAGC, the sensor-assay potency score (higher = more potent) is -0.572.

TTCTCGGACATCTTCTGCGTCA registered a sensor-assay potency score (higher = more potent) of -0.598.

TTCCCGAACTTCTTGCTTCTGA returned a sensor-assay potency score (higher = more potent) of 0.00399.

As for TCATTGAAGCTGATCTTCCCCG, the sensor-assay potency score (higher = more potent) was -0.662.

TTGCTTCTGATCCTCAGTGAGC had a sensor-assay potency score (higher = more potent) of -1.03.

TTGAAGCTGATCTTCCCCGTGC displayed a sensor-assay potency score (higher = more potent) of 0.267.

As for TCATCGTCATCAAAGAGCCTGA, the sensor-assay potency score (higher = more potent) was -0.321.

On to TTCAGGATTTCTTCTTTGGTGT, for which the sensor-assay potency score (higher = more potent) was -0.547.

Consider TTTTGAACGAGATCTTCCCGGT, for which the sensor-assay potency score (higher = more potent) was found to be 0.317.

Consider TCTTCTTTGGTGTCCTTCTCGG, for which the sensor-assay potency score (higher = more potent) was -0.36.

TTCTTCTTTGGTGTCCTTCTCG gave a sensor-assay potency score (higher = more potent) of 0.166.

Turning to TTTTTGAACGAGATCTTCCCGG, the sensor-assay potency score (higher = more potent) was 0.117.

On to TTTGGTGTCCTTCTCGGACATC, for which the sensor-assay potency score (higher = more potent) was -1.04.

Sequence AACTTCTTGCTTCTGATCCTCA came in with a sensor-assay potency score (higher = more potent) of -0.468.

For TCTTGCTTCTGATCCTCAGTGA, the sensor-assay potency score (higher = more potent) was 0.681.

Regarding ATTGAAGCTGATCTTCCCCGTG, the sensor-assay potency score (higher = more potent) was -0.49.

On to TTAGGTGCCACCTTTCTCTTTT, for which the sensor-assay potency score (higher = more potent) stood at 0.187.

The target of a further experiment is CFHR1. The experiment is described as above. The settings on record: shRNA.
As for TATATGAGCATTTTGTACTGTG, the sensor-assay potency score (higher = more potent) stood at 0.209.

For TGAAATTAAGAACTGATTTAAT, the sensor-assay potency score (higher = more potent) is -1.22.

The sequence TTTCCCGTAGAATCTTTGCATT came in with a sensor-assay potency score (higher = more potent) of -1.19.

Turning to TTACACACAAATTCAGCTGATT, the sensor-assay potency score (higher = more potent) is -0.226.

In turn, TACTCATCTGTCTCGACAGTAT came in with a sensor-assay potency score (higher = more potent) of -0.805.

As for TTAAGAACTGATTTAATACTAA, the sensor-assay potency score (higher = more potent) was -0.326.

Regarding TCTGTCTCGACAGTATATGAGC, the sensor-assay potency score (higher = more potent) was -1.41.

TTTACACACAAATTCAGCTGAT: the sensor-assay potency score (higher = more potent) worked out at 0.481.

TAATTTGCACAGTATCACCTTC showed a sensor-assay potency score (higher = more potent) of 0.283.

TTGCACAGTATCACCTTCCAGA displayed a sensor-assay potency score (higher = more potent) of -0.325.
